Publication PMC8384837, “Expanding the binding specificity for RNA recognition by a PUF domain”

What follows are sequences tested against PUM1 PUF domain R4-VPA (Homo sapiens, UniProt Q14671 828-1176, N971V;H972P;Q975A) (assay: yeast three-hybrid, YBZ-1, SC-Leu-His + 0.5 mM 3-AT, 4 days). Conditions: tags: N-Gal4 AD-HA kept; label: inside an RPR1-promoter hybrid RNA with tandem MS2 sites; ssRNA.
Method in brief: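 The interaction score is the log change in how often each variant appears, from input to selection. Frequencies came from PCR-amplified, Illumina-sequenced repeat regions of Pumilio-1 PUF domain libraries grown in strain YBZ-1 (LexA–MS2 coat fusion, HIS3 reporter) alongside matching RNA elements. Input plates were SC-Leu and selection plates were SC-Leu-His + 0.5 mM 3-AT, each for four days, and the log2 calculation used a pseudocount of 1 where a variant was absent.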

Row | Sequence | binding signal
1 | GGCUAGAACUAGUGGAUCCCCCGGCGCCCGGCGGCUCGAGCCCGGGUAAGUGUAAAUAGUCUGCAUGCCGCCGGGCGCCAUGCCUGCAGGUCGACUCUAGAAAACAUG | 1.54 log2 enrichment (interaction score)
2 | GGCUAGAACUAGUGGAUCCCCCGGCGCCCGGCGGCUCGAGCCCGGGUAAGUGUAUAUAGUCUGCAUGCCGCCGGGCGCCAUGCCUGCAGGUCGACUCUAGAAAACAUG | 3.26 log2 enrichment (interaction score)
3 | GGCUAGAACUAGUGGAUCCCCCGGCGCCCGGCGGCUCGAGCCCGGGUAAGUGUACAUAGUCUGCAUGCCGCCGGGCGCCAUGCCUGCAGGUCGACUCUAGAAAACAUG | 1.62 log2 enrichment (interaction score)
